Laboratory results published in paper PMC5540273 (PLoS ONE, 2017).

Each compound was assayed on CSK. Settings: concentration: 1 μM, replicates: in singlicate; n = 1.
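Further: KINOMEscan kinase panel screen.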

`COc1cc2ncn(-c3cc(OCC4CCCO4)c(C(N)=O)s3)c2cc1OC` (stereo not shown) [GSK204607] and `COc1cc(Nc2nccc(N3CCC(NC(=O)Nc4cc(C)ccc4C)C3)n2)cc(OC)c1OC` (stereo not shown) [GSK1379762] are the same in “%Inh” value: 0% for the first, 0% for the second.

Compared with `C[C@@H]1CCCCN1c1cc(-c2ccc3c(N)n[nH]c3c2)nc(N)n1` [GSK2258759], `O=C(Nc1n[nH]c2nc(-c3nccs3)c(Br)cc12)C1CCCC1` [SB-742609] is lower in “%Inh” value: 2% for the first, 0% for the second.

Compared with `COc1ccc(C2=C(Nc3cccc(C(=O)O)c3)C(=O)NC2=O)cc1` [SB-390765], `Cc1cccc(-c2nc(Nc3cccc(C(N)=O)c3)c3ccccc3n2)n1` [GW876019] is lower in “%Inh” value: 12% for the first, 0% for the second.

`CCCc1ccc(S(=O)(=O)NC2CCN(c3ccnc(Nc4ccc(F)cc4)n3)C2)cc1` (stereo not shown) [GSK1379715] and `COc1ccc(CNC(=O)NC2CCN(c3ccnc(Nc4cc(OC)c(OC)c(OC)c4)n3)C2)cc1` (stereo not shown) [GSK1379748] are the same in “%Inh” value: 0% for the first, 0% for the second.

`O=C(Nc1ccccc1)Nc1cccc(Oc2ccc3nccn3n2)c1` and `Cc1ccc(NC(=O)Nc2cccc(Cl)c2)cc1-c1ccc(C(=O)Nc2ccncc2)cc1` [GSK1398468] are the same in “%Inh” value: 0% for the first, 0% for the second.

Compared with `Cn1ccc2ncnc(Oc3ccc(Nc4nc5ccccc5[nH]4)cc3)c21`, `COc1cc2ncnc(Nc3ccc4nc(-c5ccccc5)[nH]c4c3)c2cc1OC.Cl` [GW282450] is higher in “%Inh” value: 0% for the first, 10% for the second.

Compared with `Cc1cccc(-c2cc(Nc3ccncc3)c3ccccc3n2)n1` [GSK223675], `Cc1cccc(-c2nc(Nc3ccncc3)c3ccccc3n2)n1` [GW855857] is higher in “%Inh” value: 0% for the first, 4% for the second.

First: O=S(=O)(c1ccc(-c2ccnc3[nH]ccc23)cc1)N1CCCC1 [GSK846226]
Second: CS(=O)(=O)c1ccc(-c2nc3n(c2-c2ccncc2)CCC3)cc1 [SKF-105942]
The “%Inh” value of the first is lower: 10% for the first, 100% for the second.

Going from `COc1ccccc1-c1ccc2c(NC(=O)C3CC3)n[nH]c2n1` [SB-711239] to `COc1ccccc1CNC(=O)c1cc(C(=O)c2ccccc2C)c[nH]1` [GSK364507], the “%Inh” value falls from 62% to 0%.

Going from `Cl.O=C(Nc1cccc(-c2nn3ncccc3c2-c2ccnc(Nc3cccnc3)n2)c1)c1c(F)cccc1F` [GSK312879] to `COc1ccc(Nc2nccc(-c3cccc(NC(=O)c4cc5cc(F)ccc5[nH]4)c3)n2)cc1` [GSK1229782], the “%Inh” value falls from 18% to 0%.

`CC(=O)Nc1nc2cnc(Nc3cc(NC(=O)c4cccc(CCC#N)c4)ccc3C)nc2s1` and `Cc1cccc(-c2nc(C)cc(Nc3ccncc3)n2)n1` [GSK257997] are the same in “%Inh” value: 0% for the first, 0% for the second.

Going from `Cc1cc(N2Cc3ccccc3C2)nc(Nc2ccc(S(=O)(=O)N3CCOCC3)cc2)n1.Cl` [GSK1669917] to `CS(=O)(=O)c1ccc(-c2c(-c3ncn[nH]3)sc(N3CCOCC3)c2C#N)cc1`, the “%Inh” value rises from 0% to 16%.

`O=c1cc(N2CCOCC2)nc2n(Cc3cccc(Cl)c3Cl)ccn12` [GSK2286295] and `Cc1c(Cn2ccn3c(=O)cc(N4CCOCC4)nc23)cccc1C(F)(F)F` [GSK2289044] are the same in “%Inh” value: 0% for the first, 0% for the second.

`Cc1cc(-c2ccc3c(c2)CC[C@@H](N[C@@H](C)c2ccccc2)C3)cnc1N.Cl` [GW412617] and `Cc1ccc(-c2cc(-c3c[nH]nc3-c3ccccn3)ccn2)cc1` [GW684088] are the same in “%Inh” value: 0% for the first, 0% for the second.

Compared with `Cc1csc(-c2nc(Nc3ccncc3)c3ccccc3n2)n1` [GW869640], `Cc1c(O)cccc1Nc1ccnc2ccc(C(F)(F)F)cc12.Cl` [GW466413] is lower in “%Inh” value: 3% for the first, 0% for the second.

`Nc1ncnc2[nH]c(-c3ccccc3)nc12` [AH5015] and `O=C(O)COc1ncnc2cc(-c3ccc4[nH]ncc4c3)sc12` are the same in “%Inh” value: 0% for the first, 0% for the second.

`COC(=O)c1c(-c2ccccc2)c2cc(OC)ccc2c(=O)n1Cc1ccccc1` and `Fc1cccc(COc2nnc(-c3ccc4c(c3)CCO4)o2)c1` are the same in “%Inh” value: 0% for the first, 0% for the second.
